Reference: the supplement of paper PMC6555819

Key:
Assay in all cases: PBM binding z-score (relative to random genomic background probes); higher = stronger binding; sequences stand for … in GC…GCGATTGACAGCGTAGAATGAAGG
[1] = system: FXR:RXRa (NR concentration 270 nM, RXRa partner concentration 90 nM)
Method in brief: (§1)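 Binding z-scores were set against random background probes. The data came from custom Agilent 4×180K protein-binding microarrays carrying double-stranded probes with 34-nt variable regions, incubated 1 h with ligand-free nuclear receptor dimers. Partner-specific antibodies detected binding, and scanned fluorescence was regression-normalized.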

[2] = system: LXRa:RXRa (NR concentration 270 nM, RXRa partner concentration 90 nM)
Method in brief: as §1

[3] = system: LXRa homodimer (NR concentration 270 nM)
Method in brief: as §1

[4] = system: LXRb:RXRa (NR concentration 270 nM, RXRa partner concentration 90 nM)
Method in brief: as §1

[5] = system: LXRb homodimer (NR concentration 270 nM)
Method in brief: as §1

[6] = system: PPARa:RXRa (NR concentration 270 nM, RXRa partner concentration 90 nM)
Method in brief: as §1

[7] = system: PPARg:RXRa (NR concentration 180 nM, RXRa partner concentration 90 nM)
Method in brief: as §1

[8] = system: PPARg:RXRa 270nM:90nM, anti-RXR (NR concentration 270 nM, RXRa partner concentration 90 nM)
Method in brief: as §1

[9] = system: PPARg:RXRa 30nM:10nM, anti-RXR (NR concentration 30 nM, RXRa partner concentration 10 nM)
Method in brief: as §1

[10] = system: PPARg:RXRa 90nM:30nM, anti-RXR (NR concentration 90 nM, RXRa partner concentration 30 nM)
Method in brief: as §1

[11] = system: PPARg:RXRa DBDmut IVT, anti-RXR (DBD mutation: RXRa K156A/R161A, NR concentration 270 nM, RXRa partner concentration 90 nM)
Method in brief: as §1

[12] = system: PPARg:RXRa IVT, anti-PPARg (NR concentration 270 nM, RXRa partner concentration 90 nM)
Method in brief: as §1

[13] = system: PPARg DBDmut:RXRa IVT, anti-PPARg (DBD mutation: PPARg1 K132A/R137A, NR concentration 270 nM, RXRa partner concentration 90 nM)
Method in brief: as §1

[14] = system: PPARg DBDmut IVT, anti-PPARg (DBD mutation: PPARg1 K132A/R137A, NR concentration 270 nM)
Method in brief: as §1

[15] = system: PPARg homodimer (NR concentration 180 nM)
Method in brief: as §1

[16] = system: PXR:RXRa (NR concentration 270 nM, RXRa partner concentration 90 nM)
Method in brief: as §1

[17] = system: PXR homodimer (NR concentration 270 nM)
Method in brief: as §1

[18] = system: RARa:RXR (NR concentration 270 nM, RXRa partner concentration 90 nM)
Method in brief: as §1

[19] = system: RARa homodimer (NR concentration 270 nM)
Method in brief: as §1

[20] = system: RARb:RXRa (NR concentration 270 nM, RXRa partner concentration 90 nM)
Method in brief: as §1

Row | Sequence | PBM binding z-score [1] | PBM binding z-score [2] | PBM binding z-score [3] | PBM binding z-score [4] | PBM binding z-score [5] | PBM binding z-score [6] | PBM binding z-score [7] | PBM binding z-score [8] | PBM binding z-score [9] | PBM binding z-score [10] | PBM binding z-score [11] | PBM binding z-score [12] | PBM binding z-score [13] | PBM binding z-score [14] | PBM binding z-score [15] | PBM binding z-score [16] | PBM binding z-score [17] | PBM binding z-score [18] | PBM binding z-score [19] | PBM binding z-score [20]
1 | CTACCAAGGGGAACAAGGTCGTTGATTACTATTC | 0.208 | 0.398 | 0.166 | 1.28 | -0.298 | 1.24 | 0.284 | 0.325 | 0.0626 | 0.258 | 0.796 | 0.857 | -0.93 | 0.266 | 0.795 | 1.46 | 1.29 | 1.16 | -0.123 | 0.601
2 | GCAACGAGGGCATTCGAGTTGATAGCATGGCGAT | 0.802 | 1.56 | -0.374 | 0.0313 | -0.641 | 1.15 | 0.475 | 0.0611 | -0.488 | -0.307 | 1.69 | 1.13 | -0.431 | -0.39 | -0.299 | 3.66 | 1.02 | 0.56 | -0.554 | 1.69
3 | CCTACTGGGCCAAAAGGGTCATTGATGCCGATAA | 2.19 | 2.17 | 0.372 | 2.58 | -0.642 | 3.78 | 3.54 | 4.35 | 1.7 | 3.87 | 4.13 | 3.9 | -0.517 | -1.13 | 2.18 | 3.16 | 0.631 | 3.57 | -0.0364 | 2.74
